Among the data in PubChem BioAssay (EPA / NIEHS) are outcome and AC50 values, retold here.

A word on the AC50: it is the midpoint of the concentration-response curve, whichever way the signal moves.

Structures are written as SMILES. Where “and” joins values, the source holds several entries; their conditions need not be identical. Equal entries are not always repeated. Records with an inconclusive call do not appear. Calls of active or inactive are those of the source. How the source made its calls, unless noted: active means hit-call score of the fitted dose curve at least 0.9, where 1 is the maximum; inactive means score below 0.9.

Read-out in experiment [1]: Collagen I, COL1A1 (gene 1277)
Briefly: BSK_MyoF_CollagenI: BioMAP Diversity Plus: MyoF Assay for Collagen I Biomarker Activity (AID 2284238). Conditions: primary human lung fibroblasts. The method in brief:
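Collagen I levels measured by ELISA on human lung fibroblast cultures 24 h post-dosing, with curve fitting in the positive direction relative to DMSO; SRB staining of parallel wells marked cytotoxicity.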

Read-out in experiment [2]: Collagen III, COL3A1 (gene 1281)
Briefly: BSK_MyoF_CollagenIII: BioMAP Diversity Plus: MyoF Assay for Collagen III Biomarker Activity (AID 2284239). Conditions: primary human lung fibroblasts. The method in brief: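 Collagen III biomarker quantified by ELISA in human lung fibroblast cultures 24 h after dosing. Activity fitted in the positive direction against DMSO as baseline.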

Read-out in experiment [3]: Interleukin 17F (IL17F), IL17F (gene 112744)
Put plainly: BSK_BT_xIL17F: BioMAP Diversity Plus: BT Assay for Interleukin 17F (IL17F) Biomarker Activity (AID 2284243). Conditions: primary human B cells with PBMC. The method in brief:
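Human B cells co-cultured with PBMC; secreted IL-17F quantified by LumineX xMAP 24 hours after chemical dosing. Activity fitted in the positive direction against DMSO negative control as baseline.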

Read-out in experiment [4]: Interleukin 2 (IL2), IL2 (gene 3558)
Put plainly: BSK_BT_xIL2: BioMAP Diversity Plus: BT Assay for Interleukin 2 (IL2) Biomarker Activity (AID 2284245). Conditions: primary human B cells with PBMC. The method in brief:
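Human B cell plus PBMC co-culture, 24 h after chemical dosing; secreted IL-2 quantified by Luminex xMAP multiplex, fitted for signal gain against DMSO baseline.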

Read-out in experiment [5]: Basic fibroblast growth factor (bFGF), FGF2 (gene 2247)
Briefly: BSK_MyoF_bFGF: BioMAP Diversity Plus: MyoF Assay for Basic fibroblast growth factor (bFGF) Biomarker Activity (AID 2284246). Conditions: primary human lung fibroblasts. The method in brief:
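Human lung fibroblast cultures were dosed and measured 24 h later in 96-well format. bFGF biomarker levels quantified by ELISA, with activity fitted in the positive direction against DMSO.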

Experiment [6] in a line: CCTE_Mundy_HCI_hNP1_Casp3_7: CCTE's Caspase-Glo 3/7 Assay in human neuroprogenitor cells for Apoptosis, Mundy Lab (AID 2284240). In a few lines: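 Neuroepithelial-lineage stem cells from WA09 embryonic cells were treated with chemicals after 40–44 h of culture. Twenty-four hours later, caspase-3/7 activation was detected luminescently after a 30 min room-temperature reagent step, with DMSO as baseline.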

Experiment [7] can be described thus: CCTE_Mundy_HCI_Cortical_Synap_Neur_Matur_NeuronCount: CCTE's Synaptogenesis and Neurite Maturation Assay in rat cortical cells for Neuron Count, Mundy Lab (AID 2284242; active means hit-call score of the fitted dose curve at least 0.9, where 1 is the maximum). The method in brief:
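Rat primary cortical cells, AraC added at DIV 5, dosed with media change from DIV 7 to DIV 12. Fixed, Hoechst-stained and immunolabelled for MAP2 and synaptophysin; neuron number counted by high-content imaging, loss fitted versus DMSO.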

Regarding `C=C(C)C(=O)OCC(F)(F)C(F)(F)C(F)(F)C(F)(F)C(F)(F)C(F)(F)C(F)(F)F`, the outcome in experiment [1], in experiment [2], in experiment [3], in experiment [4] and in experiment [5] was inactive.

Consider `CS(C)(=O)=O`, for which the outcome in experiment [1], in experiment [2], in experiment [3], in experiment [4] and in experiment [5] was inactive.

Regarding `O=C(O)C(F)(F)C(F)(F)F`, the outcome in experiment [1], in experiment [2], in experiment [3], in experiment [4] and in experiment [5] was inactive.

For the compound `C#C[C@]1(O)CC[C@H]2[C@@H]3CCc4cc(OC)ccc4[C@H]3CC[C@@]21C`, the outcome in experiment [1], in experiment [2], in experiment [4] and in experiment [5] was inactive. Also, the AC50 in experiment [3] was 20 µM (active).

Take `Oc1ccc(Nc2ccccc2)cc1`: the outcome in experiment [1] and in experiment [5] was inactive. Moreover, the AC50 is 16.2 µM (active) in experiment [2], 27.7 µM (active) in experiment [3] and 37.2 µM (active) in experiment [4].

Consider `FC(F)(Br)C(F)(F)C(F)(F)C(F)(F)C(F)(F)C(F)(F)Br`, for which the outcome in experiment [1], in experiment [2], in experiment [3], in experiment [4] and in experiment [5] was inactive.

With `O[Si](c1ccccc1)(c1ccccc1)c1ccccc1`, the AC50 is 31.3 µM (active) in experiment [1], 31.5 µM (active) in experiment [2], 32.6 µM (active) in experiment [3] and 31.3 µM (active) in experiment [4]. For the same compound, the result in experiment [5] was inactive.

Regarding `C=CC(=O)OCC(F)(F)C(F)(F)C(F)(F)C(F)(F)C(F)(F)C(F)(F)C(F)(F)F`, the outcome in experiment [1], in experiment [2], in experiment [4] and in experiment [5] was inactive. The AC50 in experiment [3] was 6.72 µM (active) and 18.4 µM (active).

For the compound `OCC(F)(F)C(F)(F)C(F)(F)C(F)(F)C(F)(F)C(F)(F)F`, the outcome in experiment [1], in experiment [2], in experiment [4] and in experiment [5] was inactive. Besides, the AC50 in experiment [3] is 43.8 µM (active) and 40.2 µM (active).

Consider `FC(F)(F)C(F)(F)C(F)(F)C(F)(F)C(F)(F)CCI`, for which the outcome in experiment [1], in experiment [2], in experiment [3], in experiment [4] and in experiment [5] was inactive.

For `C=C(C)C(=O)OCCC(F)(F)C(F)(F)C(F)(F)C(F)(F)C(F)(C(F)(F)F)C(F)(F)F`, the result in experiment [1], in experiment [2], in experiment [3], in experiment [4] and in experiment [5] was inactive.

In the case of `OC[C@@H](O)[C@@H](O)[C@H](O)[C@@H](O)CO`, the compound was classed as inactive in experiment [6] and in experiment [7].

For `O=C(O)C(F)(F)C(F)(F)C(F)F`, the outcome in experiment [1], in experiment [2], in experiment [3], in experiment [4] and in experiment [5] was inactive.

On to `CCCCCCCOC(=O)c1ccccc1C(=O)OCCCCCCC`, for which the result in experiment [1], in experiment [2] and in experiment [5] was inactive. Further, the AC50 in experiment [3] is 12.2 µM (active); in experiment [4], 17.5 µM (active).

In the case of `FC(F)(I)C(F)(F)C(F)(F)C(F)(F)I`, the AC50 in experiment [1] is 51.6 µM (active) and 46.4 µM (active) and 54.1 µM (active); in experiment [2], 53.1 µM (active) and 54.9 µM (active) and 54.2 µM (active); in experiment [3], 30 µM (active) and 47.7 µM (active) and 43.1 µM (active); in experiment [4], 54.7 µM (active) and 47.8 µM (active) and 43.6 µM (active); in experiment [5] it was 51.4 µM (active) and 45.9 µM (active).

As to `OCCCC(F)(F)C(F)(F)C(F)(F)F`, the result in experiment [1], in experiment [2], in experiment [3], in experiment [4] and in experiment [5] was inactive.

`O=C(O)C(F)(F)C(F)(F)C(F)(F)C(F)(F)C(F)(F)C(F)(F)C(F)(F)C(F)(F)C(F)(F)C(F)F`: the AC50 in experiment [1] was 19 µM (active) and 16.1 µM (active); in experiment [2], 18.7 µM (active) and 16.4 µM (active). The outcome in experiment [3], in experiment [4] and in experiment [5] was inactive.

`O=C(O)C(F)(OC(F)(F)C(F)(OC(F)(F)C(F)(F)C(F)(F)F)C(F)(F)F)C(F)(F)F` (configuration not stated): the outcome in experiment [1], in experiment [2], in experiment [3], in experiment [4] and in experiment [5] was inactive.

In the case of `C=CC(F)(F)C(F)(F)C(F)(F)C(F)(F)C(F)(F)C(F)(F)C(F)(F)C(F)(F)C=C`, the outcome in experiment [1], in experiment [2], in experiment [3], in experiment [4] and in experiment [5] was inactive.

As to `OCC(F)(F)C(F)(F)C(F)(F)C(F)(F)C(F)(F)C(F)F`, the outcome in experiment [1], in experiment [2], in experiment [3], in experiment [4] and in experiment [5] was inactive.

Regarding `CCN(CC)c1ccc2c(C)cc(=O)oc2c1`, the result in experiment [1], in experiment [2], in experiment [3], in experiment [4] and in experiment [5] was inactive.

On to `O=C(O)C(F)(F)C(F)(F)C(F)(F)C(F)(F)C(F)(F)C(F)(F)C(F)(F)C(F)(F)C(F)(F)C(F)(F)C(F)(F)C(F)(F)C(F)(F)F`, for which the result in experiment [1], in experiment [2], in experiment [3], in experiment [4] and in experiment [5] was inactive.

As for `C=CC(F)(F)C(F)(F)C(F)(F)C(F)(F)C(F)(F)C(F)(F)C(F)(F)C(F)(F)F`, the result in experiment [1], in experiment [2], in experiment [3], in experiment [4] and in experiment [5] was inactive.

As to `CCCCOCCOCCOC(=O)CCCCC(=O)OCCOCCOCCCC`, the outcome in experiment [1], in experiment [2], in experiment [3], in experiment [4] and in experiment [5] was inactive.

As for `O=C(O)C(F)(F)C(F)(F)C(F)(F)C(F)(F)C(F)(F)C(F)(F)C(F)(F)C(F)(F)C(F)(F)C(F)(F)C(F)(F)C(F)(F)F`, in experiment [1], the AC50 is 24.5 µM (active) and 18.6 µM (active). In addition, the result in experiment [2], in experiment [3], in experiment [4] and in experiment [5] was inactive.
